From PubChem BioAssay AID2718 (Broad Institute, 2010)
The campaign covered roughly 320,000 compounds. About 480 (0.15%) were called active. Not shown: some 1% with an inconclusive outcome. Rule as the data show it: active = inhibition above about 26% (passing the limit was not always enough); inconclusive = no clear call, values can overlap the other calls. The sample as a whole holds a higher share of actives than the screen did.

Target: Histone deacetylase 3 (Homo sapiens) (UniProt O15379)
Test: inhibition of human HDAC3 enzyme activity – biochemical, fluorescence, cell-free homogeneous, primary screen (AID 2718)
Settings: recombinant HDAC3, fluorogenic peptide/trypsin coupled, at 8.3 µM, active compounds read high

Histone deacetylase 3 (Homo sapiens), sequence (O15379 whole entry, looked up): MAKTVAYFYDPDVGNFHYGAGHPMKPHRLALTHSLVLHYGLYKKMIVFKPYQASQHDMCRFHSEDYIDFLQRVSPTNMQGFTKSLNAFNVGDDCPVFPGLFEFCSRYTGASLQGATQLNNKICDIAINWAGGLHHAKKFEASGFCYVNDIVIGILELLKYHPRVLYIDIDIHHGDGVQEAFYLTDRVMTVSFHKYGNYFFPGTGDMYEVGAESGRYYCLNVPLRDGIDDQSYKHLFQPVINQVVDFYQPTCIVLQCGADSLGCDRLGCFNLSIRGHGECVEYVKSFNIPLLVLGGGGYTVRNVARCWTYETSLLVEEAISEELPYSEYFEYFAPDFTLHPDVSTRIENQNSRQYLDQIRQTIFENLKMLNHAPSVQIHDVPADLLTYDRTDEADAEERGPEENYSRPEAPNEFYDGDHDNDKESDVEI

Row | SMILES | inhibition
1 | O=C(COC(=O)CCCNC(=O)c1ccc(Cl)cc1)Nc1cc(Cl)ccc1Cl | -2.2% (inactive)
2 | O=C(OCC(=O)N1CCCCCC1)c1ccc(Cl)nc1 | 0.75% (inactive)
3 | COc1cccc(NC(=O)C2c3cc(OC)c(OC)cc3C(=O)N(C)C2c2cccnc2)c1 (stereo not given) | 35.6% (active)
4 | C=CC[C@H](CC(=O)NCCO)C(=O)N[C@@H](COC(=O)[C@@H](CC=C)Cc1ccc(F)cc1)Cc1c[nH]c2ccccc12 | 9.77% (inactive)
5 | O=C(COC(=O)c1cc[n+]([O-])cc1)Nc1ccc(Cl)c(C(F)(F)F)c1 | -1.85% (inactive)
6 | CSc1cccc(NC(=S)N(C(C)C)C(C)c2ccccn2)c1 (stereo not given) | -0.0363% (inactive)
7 | COc1ccc2nc3n(c(=O)c2c1)-c1ccc(Cl)cc1C(=O)NC3Cc1ccccc1 (stereo not given) | -1.2% (inactive)
8 | Cc1ccc(NC(=O)Cc2nc(COC(=O)C(C)NS(=O)(=O)c3ccc(C)cc3)cs2)cc1 (stereo not given) | 1.23% (inactive)
9 | O=C(Nc1cc(S(=O)(=O)N2CCCCC2)ccc1Cl)C1COc2ccccc2O1 (stereo not given) | -0.0794% (inactive)
10 | O=C(NCc1ccc2c(c1)OCO2)c1c(-c2ccsc2)sc2ccccc12 | 4.88% (inactive)
11 | C=C(C)COc1ccc(-c2n[nH]c(C)c2-c2ccccc2)c(O)c1 | 28.9% (active)
12 | COc1ccc(-c2c(-c3cc(OC)cc(OC)c3)n(C)c3ccc(-c4ccn[nH]4)cc23)cc1 | -1.8% (inactive)
13 | O=C(COC(=O)c1cccc(Cl)c1)NC(=O)NCc1ccccc1 | 1.01% (inactive)
14 | COc1ccc2nc3n(c(=O)c2c1)-c1cc(C)ccc1C(=O)NC3Cc1ccc(O)cc1 (stereo not given) | 4.49% (inactive)
15 | Cn1c(NC(=O)c2ccccc2)nc2ccccc21 | 9.99% (inactive)
16 | CC(C)(C)OC(=O)C[C@@H]1C/C=C\C[C@@H](CC(=O)N[C@H](CO)Cc2ccccc2)C(=O)NC[C@@H](c2ccccc2)OC1=O | -3.9% (inactive)
17 | O=C(OCC(=O)N1CCCCCC1)c1ccc(Br)c(S(=O)(=O)N2CCOCC2)c1 | -0.213% (inactive)
18 | CCNC(=S)N(CCN(CC)CC)Cc1cc2cc3c(cc2[nH]c1=O)OCCO3 | -18.5% (inactive)
19 | CCOc1ccc(N2C(=O)CC(N(O)c3ccccc3)C2=O)cc1 (stereo not given) | -2.22% (inactive)
20 | CC1COC2C(O1)N(S(C)(=O)=O)CCN2S(C)(=O)=O (stereo not given) | -8.42% (inactive)
21 | COc1ccc(CC(NC(C)=O)C(=O)N2CCN(C(=O)Nc3cccc(Cl)c3)CC2)cc1OC (stereo not given) | 1.26% (inactive)
22 | COc1cc(OC)cc(-c2cc3ccc(F)cc3cn2)c1 | 5.76% (inactive)
23 | O=C1CCCC(O)=C1N=Nc1ccc2ncsc2c1 | -0.0778% (inactive)
24 | CS(=O)(=O)c1ccc(Cl)c(NC(=O)COC(=O)c2cccc(S(=O)(=O)N3CCCC3)c2)c1 | 5.04% (inactive)
25 | COc1cc(OC)c(NC(=O)C2CCCN2C(=O)OCc2ccccc2)cc1Cl (stereo not given) | 2.9% (inactive)
